JMJD2A Tudor inh = qHTS Assay for Inhibitors of JMJD2A-Tudor Domain; Potency, µM (titrated, usually from 114 µM), for the others: top-dose activity change, negative = inhibition, actives largely listed as inhibitors; AlphaScreen JMJD2A-Tudor / H3K4me3 peptide binding; Lysine-specific demethylase 4A (Homo sapiens), O75164; 390,000 compounds, 4.4% hits; further: on the % scale 0 is the no-effect control and ±100 the full control effect; nearly all actives have a fitted effect of over 50% in size
HP1b chromo inh = HTS for Inhibitors of HP1-beta Chromodomain Interactions with Methylated Histone Tails; Chromobox protein homolog 1 (Homo sapiens), P83916; Potency, µM (titrated, usually from 114 µM), inactives show at the highest dose activity change, negative = inhibition, most hits filed as inhibitors; AID 540317, 2011; AlphaScreen HP1-beta / biotin-H3K9me3 peptide binding; 390,000 compounds, 0.56% hits; further: nearly all actives have a fitted effect of over 70% in size
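AlphaScreen: HP1-beta (50 nM) preformed 30 min with biotin-H3(1-18)K9me3 peptide (50 nM) in PBS pH 7.4, 0.01% Tween-20. Compound added for 30 min at RT, then streptavidin donor/nickel chelate acceptor beads (10 ug/mL) for 30 min.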
G9a block = qHTS Assay for Inhibitors of Histone Lysine Methyltransferase G9a. 350,000 compounds, 8.8% hits. G9a H3K9 monomethylation, AlphaScreen, 2 h. AID 504332, 2011. Potency, µM (series often up to 102 µM), inactives show at the top dose activity, negative = inhibition, most hits filed as inhibitors. Histone-lysine N-methyltransferase EHMT2 (Homo sapiens), Q96KQ7; further: on the % scale 0 is the no-effect control and ±100 the full control effect; nearly all actives have a fitted effect of over 75% in size
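Step 1: enzyme (final 20 nM) with compound, 15 min RT. Step 2: substrate peptide 500 nM and SAM 20 uM, 2 h RT. Step 3: anti-H3K9me1 antibody and AlphaScreen beads, 10 min, then plate read.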
BAZ2B block = qHTS Assay for Inhibitors of BAZ2B; AlphaScreen BAZ2B-H3K14Ac peptide displacement; Bromodomain adjacent to zinc finger domain protein 2B (Homo sapiens), Q9UIF8; 360,000 compounds, 4.4% hits; Potency, µM (highest dose often 114 µM), for the others: at the highest dose activity change, negative = inhibition, most hits filed as inhibitors; further: on the % scale 0 is the no-effect control and ±100 the full control effect; nearly all actives have a fitted effect of over 60% in size
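Complex of BAZ2B and biotin-H3K14Ac (50 nM apiece) forms over 30 min at RT, then faces library compounds up to 110 uM for another 30 min; AlphaScreen beads added, 20 min dark incubation, luminescence read.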
L3MBTL1 block = qHTS Assay for the Inhibitors of L3MBTL1; Potency, µM (highest dose often 57.1 µM), without a hit: top-dose activity, negative = inhibition, actives largely listed as inhibitors; 230,000 compounds, 0.66% hits; Lethal(3)malignant brain tumor-like protein 1 (Homo sapiens), Q9Y468; AlphaScreen L3MBTL1–H3K9me1 peptide binding; AID 485360, 2010; further: on the % scale 0 is the no-effect control and ±100 the full control effect; nearly all actives have a fitted effect of over 60% in size
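Read-out is AlphaScreen signal from streptavidin donor and nickel chelate acceptor beads (10 ug/mL final each) bridging L3MBTL1 (50 nM) and biotinylated K9-monomethylated H3(1-15) peptide (75 nM), after 30 min compound exposure at room temperature.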
* = called active by the depositor; ? = inconclusive; · = not tested or not shown; ! = repeats disagree; [ ] = another dose, or the depositor's remark. In the library only some 11% were active in any assay of this set; here they are far more common. The call rests on the fitted dose curve; in most records, active means well fitted inhibition curve with a large enough effect; inconclusive means small, poorly fitted or top-dose-only effect; inactive means no such curve, though single readings can be large or run the other way. Potency means the concentration at half of the fitted maximal effect.

SMILES	JMJD2A Tudor inh	HP1b chromo inh	G9a block	BAZ2B block	L3MBTL1 block
COc1ccccc1-c1c(C(F)(F)F)oc2cc(OC(=O)c3ccc([N+](=O)[O-])cc3)ccc2c1=O	?	?	25µM*	?	10%
COc1ccc(S(=O)(=O)N2CCOCC2)cc1NC(=O)CCNC(=O)c1ccc(Cl)cc1	-6%	29%	-32%	6%	2%
FC(F)(F)c1cccc(Cn2c3[n+](c4ccc(C(F)(F)F)cc42)CCCCC3)c1	-16%	18%	22µM*	-22%	·
CCOC(=O)c1sc(NC(=O)CSc2nc3ccccc3s2)c(C(=O)OCC)c1C	·	·	-7%[59 µM]	4%	5%
O=C1CCN(C(=O)c2cccs2)c2ccccc21	1%	21%[57 µM]	1%	4%	4%
FC(F)(F)c1cccc(-c2nnc3ccc(C(F)(F)F)cn23)c1	-13%	8%	35µM*	-34%	1%
c1ccc(CN=C2NN=C(c3cc4ccccc4o3)CS2)cc1	1%	19%	?	?	-20%
CCOC(=O)c1c(S(=O)(=O)N2CCC(C(=O)N3CCN(c4ccc(F)cc4)CC3)CC2)c(C)n(C)c1C	-22%	4%	2%[59 µM]	-35%	·
N#Cc1cc([N+](=O)[O-])c2sc(C(N)=O)[n+]([O-])c2c1	·	·	28µM*	·	·
O=C(CCC(=O)CCN1CCCCC1)CCN1CCCCC1	-12%	?	13µM*	-3%	·
OC[C@H](S)CS	·	·	1µM*	·	·
CCOC(=O)c1c(Nc2ccc(O)cc2)nnc(-c2ccccc2)c1-c1ccccc1	3%	35%	-23%[59 µM]	1%	·
Nc1nc(-c2ccccn2)nc(N)c1Cc1ccc(Cl)cc1Cl	89µM*	34%	-6%	7.9µM*	3.5µM*
O=C(NN1CCOCC1)c1ccc(Cl)c([N+](=O)[O-])c1	-2%	41%	·	-2%	·
O=C(c1ccc(-c2ccc([N+](=O)[O-])cc2)o1)N1CCCC(C(F)(F)F)C1 (configuration not stated)	?	?	14µM*	?	-16%
CCOc1ncccc1C(=O)OCC(=O)c1cc(C)n(Cc2ccco2)c1C	?	-3%	?	50µM*	-16%
CSc1nc(NCc2ccco2)c2ccccc2n1	-13%[11.4 µM]	-29%	?	-33%	·
CC1=NN(C(N)=S)C(=O)C1N=Nc1cccc2ccccc12 (configuration not stated)	·	·	·	40µM*	-1%
O=C(Nc1ccc2nc(-c3ccccc3)[nH]c2c1)c1cccs1	-20%	12%	?	-6%	·
CCCOc1cccc(-c2cc(C(=O)NNC(=S)NCC)c3ccccc3n2)c1	-34%	-12%	-49%[12.7 µM]	-7%	·
O=C(NCCN1CCOCC1)c1cc(S(=O)(=O)Nc2ccccc2F)c(Cl)cc1Cl	-7%[11.4 µM]	32%	50µM*	-34%	·
CCN(CC)c1ccc(NC(=O)c2cccnc2)c(C)c1	0%[57.1 µM]	12%	32µM*	-4%[57.1 µM]	-10%
Nc1cc(-c2ccccc2)nn1S(=O)(=O)c1ccc(Br)cc1	-30%	32%	50µM*	-7%	·
O=C(O)/C=C/C(=O)Nc1c(F)cccc1F	-6%	60%	50µM*	0%	1%
c1coc(-c2nc3ccccn3c2Nc2ccc3c(c2)OCCO3)c1	56µM*	?	13µM*	45µM*	·
SMILES	JMJD2A Tudor inh	HP1b chromo inh	G9a block	BAZ2B block	L3MBTL1 block
CCC(C(=O)O)N1C(=O)/C(=C/c2cccn2C)SC1=S (configuration not stated)	-34%	-3%	?	?	-4%
O=C(c1ccccc1)c1ccc(OCCCN2CCCCC2)cc1	7.9µM*	-35%	8.9µM*	32µM*	·
Cc1ccc(CNC(=O)CN2C(=O)CSc3ccc(S(=O)(=O)N(C)C)cc32)cc1	-7%	11%	-20%[59 µM]	-6%	·
Cc1ccc(OCc2nc(-c3ccccn3)n[nH]2)cc1	20µM*	51%	71%[59 µM]	4µM*	·
Cc1cccc(NC(=O)Cc2nc(-c3c[nH]c(C(=O)N4CCCC4)c3)cs2)c1	?	-36%	56µM*	?	-13%
O=S1(=O)N=C(Oc2ccccc2Cl)c2ccccc21	112µM*	·	·	·	·
CCOC(=O)c1nnc2cc(C)nn2c1C	-2%	37%	20%[59 µM]	1%	4%
CCCN1C(=O)C(=O)c2cc(C)ccc21	-9%	30%	·	·	-3%
COc1ccc(C2CC(=O)NC(NC(=O)c3ccc(Br)cc3)=N2)c(OC)c1OC (configuration not stated)	-5%	39%	-6%[59 µM]	-2%	·
Cc1cccn2c(=O)c(C(=O)NCc3cccc(F)c3)cnc12	-3%	33%	37%[59 µM]	8%	·
CC(C)(C)OC(=O)N1CCC(c2c(C(=O)NCc3ccco3)cnn2-c2ccc(F)cc2)CC1	-28%	13%	?	2%[57.1 µM]	·
Cc1ccc(CSC2=Nc3ccccc3C3=NC(CCC(=O)NCc4ccco4)C(=O)N23)cc1 (configuration not stated)	-32%	?	?	?	-1%
CNc1nnc(SCC(=O)c2c(N)n(C3CC3)c(=O)[nH]c2=O)s1	-10%	9%	45µM*	11%	10%
CN(C)c1ccc(-c2nc3ccccc3n2C)cc1	-35%	1%	?	?	-7%
COC(=O)CC(N)c1ccc(Br)cc1 (configuration not stated)	7%	30%	-40%	-2%	7%
COC(=O)c1nn(-c2ccc(C)cc2)c2nnc(Cc3ccccc3)c(=O)n12	0%	41%	18µM*	0%	9%
CCN1C(C(=O)c2ccccc2)=C(OC(=O)c2ccc(Cl)cc2)c2ccccc2S1(=O)=O	-26%	18%	-48%[59 µM]	-35%	·
COc1ccccc1NS(=O)(=O)c1ccc(Cl)c(NC(=O)C(C)N2C(=O)c3ccccc3C2=O)c1 (configuration not stated)	-13%	13%	50µM*	-10%	-9%
CCC(C)NC(=O)CCc1c(C)nc2cc(-c3ccc(OC)cc3OC)nn2c1C (configuration not stated)	-14%	29%	4%[59 µM]	-4%	·
Cc1cc(C(=O)CN2C(=O)c3ccccc3S2(=O)=O)c(C)n1CC1CCCO1 (configuration not stated)	?	-4%	50µM*	-34%	0%
O=[N+]([O-])/C(C(=C(Cl)Cl)N1CCOCC1)=C1\NCCO1	-1%	49%	·	?	-3%
